# Assay outcomes as filed in PubChem BioAssay.
# An excerpt weighted towards active compounds, which were near 6.6% of everything screened.
# HT1080-NT tox = qHTS for induction of synthetic lethality in tumor cells producing 2HG: qHTS for the HT-1080-NT fibrosarcoma cell line | HT-1080-NT fibrosarcoma viability, CellTiter-Glo ATP luminescence, 48 h | Potency, µM (top dose mostly 46.1 µM), for the others: at the highest dose activity, negative = less viability, actives largely listed as cytotoxic | 360,000 tested, 1.6% active;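 further: NT is the 2HG producing partner of a matched IDH1 knockdown line; 0% = DMSO-treated cells and -100% = media-only wells without cells; nearly all actives have a fitted effect of over 55% in size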
#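 HT-1080-NT; 750 cells/well; 5% FBS RPMI; 48 h compound, 37 degrees C; CellTiter-Glo luminescence; curve fitting and curve-class assignment.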
# KB-3-1 cytotox = qHTS assay for MDR1-selective chemotherapeutics: Primary screen using the parental adenocarcinoma cell KB-3-1; KB-3-1 viability, CellTiter-Glo ATP luminescence, 72 h; Potency, µM (top dose mostly 46.1 µM), usual class: cytotoxic; 400,000 tested, 1.4% active; further: on the % scale 0 is the no-effect control and ±100 the full control effect; nearly all actives have a fitted effect of over 60% in size
#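 Screening of KB-3-1 cells (DMEM, 10% FBS, phenol-red free) ran from lowest to highest compound concentration; after 72 h at 37 °C viability was read luminescently and curves fitted.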
# HepG2 viability = qHTS for Inhibitors of TGF-b: Cytotox Counterscreen. HepG2 CAGA-GFP viability, ATP luminescence, 18 h. Potency, µM (highest dose often 46.1 µM), for inactives: at the highest dose activity change, negative = cytotoxicity, hits mostly cytotoxic. 410,000 tested, 0.76% active. AID 588856, 2011
#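 CellTiter-Glo luminescence gave cytotoxicity after 18 hours at 37 degrees C. The cells were HepG2 CAGA-GFP in 1% FBS DMEM, stimulated with 500 pg/mL TGF-beta after compound addition. %Activity was normalised to no-cell wells (complete cell-killing) and DMSO (no toxicity), and curves were fitted and classified.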
# KB-V1 cytotox = qHTS assay for MDR1-selective chemotherapeutics: Primary screen using the drug-selected MDR subline cells KB-V1. KB-V1 MDR cells viability, CellTiter-Glo, 72 h. Potency, µM (highest dose often 46.1 µM), most hits filed as cytotoxic. 400,000 tested, 3.4% active; further: on the % scale 0 is the no-effect control and ±100 the full control effect; nearly all actives have a fitted effect of over 60% in size
#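 Cytotoxicity via CellTiter-Glo luminescence after 72 h compound exposure at 37 degrees C. Cells: drug-selected KB-V1 line, DMEM phenol-red free plus 10% FBS. Compounds tested at multiple concentrations; normalized data fitted to concentration-effect curves.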
# HT1080 IDH1KD tx = qHTS for induction of synthetic lethality in tumor cells producing 2HG: qHTS for the HT-1080-IDH1KD cell line. HT-1080 IDH1 knockdown viability, ATP luminescence, 48 h. Potency, µM (titrated, usually from 46.1 µM), inactives show at the highest dose activity, negative = toxicity, most hits filed as cytotoxic. 360,000 tested, 2% active. AID 686971, 2013;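 further: 0% = DMSO wells and -100% = cell-free medium wells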
#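 CellTiter-Glo luminescence after 48 h compound exposure at 37 degrees C of IDH1-knockdown HT-1080 cells in 5% FBS RPMI. %Activity scaled between DMSO wells and cell-free media wells, with curves fitted and assigned curve classes.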
# TGFb SMAD3 inh = qHTS for Inhibitors of TGF-b | HepG2 CAGA-GFP TGF-b/SMAD3 reporter, GFP fluorescence, 18 h; TGF-beta stimulated, 500 pg/mL final | 410,000 tested, 1.2% active | Potency, µM (highest dose often 46.1 µM), without a hit: at the top dose activity, negative = inhibition, actives largely listed as inhibitors; further: on the % scale 0 is the no-effect control and ±100 the full control effect; nearly all actives have a fitted effect of over 65% in size
#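 First, reporter cells (HEPG2 CAGA-GFP) rested 2 h at 37 degrees C. Next, compounds were pinned in and TGF-beta added to 500 pg/mL final. After 18 h, GFP was imaged per cell and summed per well.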
# The depositor's hits bear a star; i = inactive; ? = inconclusive; nt = no result shown. The call rests on the fitted dose curve; in most records, active means well fitted curve in the direction sought with a large enough effect; inconclusive means small, poorly fitted or top-dose-only effect, or another doubt; inactive means no such curve, though single readings can be large; an effect the other way counts as inactive or inconclusive. Potency means the concentration at half of the fitted maximal effect.
SMILES,HT1080-NT tox,KB-3-1 cytotox,HepG2 viability,KB-V1 cytotox,HT1080 IDH1KD tx,TGFb SMAD3 inh
COc1ccc(C2CC(O)(c3ccccc3)Oc3c(C)ccc(C(C)C)c32)cc1 (centres undefined),nt,nt,-33%,nt,nt,16µM*
N#Cc1c(NC(=O)c2cccnc2)sc2c1CCC2,16µM*,9.2µM*,3%,5.8µM*,9.2µM*,-17%
C=C(c1ccc2nc(NC(=O)OC)[nH]c2c1)c1cccs1,1µM*,?,-38%,0.65µM*,0.73µM*,?
Cc1ccc(C)c(NC(=O)C2CCCN2S(=O)(=O)c2ccc3c(c2)CCCC(=O)N3)c1 (centres undefined),nt,i,-10%,i,nt,-14%
CCN1C(=O)C(=O)N(CC(=O)c2cc(C)n(C3CC3)c2C)C1=O,-2%,i,4%,i,2%,1%
CCOc1ccccc1NC(=O)C(CC(C)C)NS(=O)(=O)c1ccc2c(c1)CCN2C(C)=O (centres undefined),nt,i,-3%,i,nt,-4%
COC(=O)c1ccccc1NC(=O)Cn1c(=O)n(-c2ccc(C)cc2)c(=O)c2ccccc21,nt,nt,-3%,nt,nt,-35%
CCC(C)(C)n1nnnc1C(c1cc2ccc(C)cc2[nH]c1=O)N(Cc1cccnc1)Cc1ccco1 (centres undefined),0%,i,-18%,21µM*,-25%,?
Cc1cccc(-n2cc(-c3ccccc3)c3c(NC(C)C)ncnc32)c1,nt,nt,-16%,nt,nt,-32%
COc1ccccc1Cc1c(-c2cccc(Cl)c2)nc2ccc(C)cn12,?,?,-45%,?,?,13µM*
CCCN(CCC)CCCNC(=S)Nc1ccc2nc(N3CCCC3)cc(C)c2c1,?,i,-62%,i,?,?
COc1cccc2c1OC[C@@H](CO)[C@H]2N(C)C(=O)Nc1ccc(Cl)cc1Cl,0%,23µM*,-5%,3.3µM*,-15%,?
Cc1cc(C)c(/C=N/NC(=O)c2nnn(-c3nonc3N)c2CN2CCC(C)CC2)c(C)c1,?,?,-127%,?,?,?
CCn1c(CNc2nc3ccccc3n2C(C)C)nc2ccccc21,-12%,i,-30%,12µM*,-4%,?
CCCc1nc2ccccc2c(=O)n1/N=C/c1ccccc1O,?,i,-36%,16µM*,?,2.8µM*
Cc1ccc(NC(=O)Cn2c(=O)n(CCCCC(=O)NCc3ccccc3Cl)c(=O)c3ccccc32)cc1C,nt,i,2%,i,nt,-15%
COc1ccc(C(=O)NC(=S)N2CCN(c3ccccc3O)CC2)cc1,-1%,i,1%,21µM*,-3%,-10%
Cc1ccc([N+](=O)[O-])c2cccnc12,6%,i,-1%,i,12%,-17%
COC(=O)COc1ccc(S(=O)(=O)Nc2ccc(C(N)=O)cc2)cc1C,0%,i,-94%,i,20%,16µM*
COc1ccc(C(=O)CCC(=O)Nc2cc(C)ccc2C)cc1,nt,i,-9%,i,nt,-4%
O=[N+]([O-])c1cc(O)c2ncccc2c1,1.8µM*,?,4µM*,18µM*,2.3µM*,5µM*
CCCC[n+]1c2ccccc2cc2ccccc21,23µM*,16µM*,-23%,i,?,?
CN(C)c1ccc(N=Nc2ccccc2C(=O)OCC(=O)NCC2CCCCC2)cc1,-2%,i,-12%,7.3µM*,-13%,?
COc1ccc(NC(=O)C2COc3ccccc3O2)cc1S(=O)(=O)N1CCOCC1 (centres undefined),1%,i,2%,13µM*,-1%,0%
O=C1NC(=O)C2(CCc3ccccc32)N1 (centres undefined),8%,i,1%,i,6%,-6%
SMILES,HT1080-NT tox,KB-3-1 cytotox,HepG2 viability,KB-V1 cytotox,HT1080 IDH1KD tx,TGFb SMAD3 inh
Fc1cccc(Cc2c(-c3ccco3)nc3ccc(Cl)cn23)c1,?,i,-51%,i,?,?
CC[C@@H]1CC=C[C@H]2[C@H]1C(=O)N(Cc1ccccc1)[C@H]2c1ccoc1,?,15µM*,-33%,?,?,13µM*
N#C/C(=C1/CCCCCN1)c1nc2ccccc2[nH]1,3%,i,-27%,i,2%,6%
CCS(=O)(=O)Nc1ccc(C2=NN(C(=O)c3ccco3)C(c3ccco3)C2)cc1 (centres undefined),?,3.7µM*,-14%,?,16µM*,?
CCOC(=O)c1c(-c2ccccc2)oc2ccc(O)c(CN(C)C)c12,?,i,-75%,?,?,-2%
CCCCNC(=O)[C@@H]1CC=C[C@@H]2CCN(Cc3ccc(Cl)c(Cl)c3)C(=O)[C@@H]21,19%,?,-27%,?,-9%,7.9µM*
O=C(Nc1ccc(Cl)cc1)Nc1nnc(CSCc2ccccc2Cl)s1,4%,?,6%,i,0%,?
Cc1noc(C)c1C(=O)N1CCN(c2ccc(OCc3ccccc3)cc2)CC1,-10%,?,9%,15µM*,4%,-7%
C[C@H]1CN([C@@H](C)CO)C(=O)CCCn2cc(nn2)CO[C@@H]1CN(C)C(=O)Oc1ccccc1,22%,i,0%,i,7%,0%
O=C(Nc1ccc(F)cc1)c1cc(S(=O)(=O)Nc2ccc(F)cc2)cs1,?,i,-63%,i,-28%,?
O=C(c1cc2ccccc2oc1=O)N(Cc1cccs1)Cc1cccs1,-15%,i,-3%,i,-7%,2%
Cc1ccc(C)c(NC(=S)NNc2ccc(F)cc2F)c1,26µM*,i,10%,i,26µM*,-1%
Cc1cccc(Cc2c(C)nc3nc(SCc4ccccc4C)nn3c2C)c1,nt,i,-32%,i,nt,?
Cc1cc(C)nc(N2CCCC(C(=O)Nc3cc(F)ccc3C)C2)n1 (centres undefined),2%,i,-20%,16µM*,-2%,-3%
O=C1NC[C@H](CCCCN2C[C@H](Cc3ccc(O)cc3)N(CCc3ccccc3)C(=O)C2=O)N(CC2CCCCC2)C1=O,18%,i,nt,i,15µM*,nt
Cc1cc(NC(=O)CC(C)(C)C)nc2c1c(=O)oc1ccccc12,-8%,i,8%,i,16%,1%
COC(=O)c1ccc(Oc2cc(C)nc(SC)n2)cc1,?,5.8µM*,-12%,4.6µM*,5.8µM*,-1%
